Experimental findings from PubChem BioAssay (NCI) are described below.

SMILES strings stand for the structures. About 83,000 compounds went through this panel and 20% of them were active in at least one assay; those are over-represented in the sample as a whole.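 Single-dose data. Exposure time 48 hours. Values below 10 considered active.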 Unmarked numbers belong to inactive results. Active and inactive are the calls of the source.

Some test systems named below: SR leukemia; RPMI-8226 leukemia; OVCAR-8 ovarian; OVCAR-5 ovarian; OVCAR-4 ovarian; SK-OV-3 ovarian; IGROV1 ovarian; OVCAR-3 ovarian; HS 578T breast; NCI/ADR-RES ovarian; T-47D breast; BT-549 breast; MDA-MB-435 melanoma; MCF7 breast; HCT-116 colon; HCC-2998 colon; KM12 colon; SW-620 colon.
Common to all, as to test: NCI-60 one-dose screen, 48 h (100 = growth as untreated, 0 = no growth, -100 = all killed)
Common to all, as to conditions: 10 µM unless noted

Turning to `CCn1c(SCC(=O)Nc2cccc(C(=O)/C=C/c3cc(OC)c(OC)c(OC)c3)c2)nc2ccccc2c1=O`, the growth was 5.81% (active) in the assay on SR leukemia; -7.09% (active) with RPMI-8226 leukemia; 34.3% in the assay with OVCAR-8 ovarian; 27.7% in the assay with OVCAR-5 ovarian; 39.9% in the assay with OVCAR-4 ovarian; 102% in the assay with SK-OV-3 ovarian. Besides, the growth was 13% in the assay with IGROV1 ovarian; 14.3% in the assay on OVCAR-3 ovarian; 59.3% with HS 578T breast; 14.1% with NCI/ADR-RES ovarian; 49.3% in the assay on T-47D breast; 52.8% with BT-549 breast. The growth with MDA-MB-435 melanoma was 36.7%; in the assay on MCF7 breast it was 19.9%; in the assay with HCT-116 colon, -28.8% (active); in the assay on HCC-2998 colon, 42.2%; in the assay on KM12 colon it was 44.6%.
For the molecule `CC(=O)Nc1cccc(Nc2nc(N[C@@H](C)c3ccccc3)c3ccccc3n2)c1`, the growth in the assay on SR leukemia is -43.4% (active); in the assay with RPMI-8226 leukemia, -30.9% (active); with OVCAR-8 ovarian it was 39%; in the assay with OVCAR-5 ovarian, 18.6%; in the assay with OVCAR-4 ovarian, 17.5%; with SK-OV-3 ovarian it was 53.6%. For the same molecule, the growth in the assay with IGROV1 ovarian is 18.4%; in the assay with OVCAR-3 ovarian, 13%; in the assay on HS 578T breast, 1.68% (active); in the assay on NCI/ADR-RES ovarian it was -0.0139% (active); in the assay with T-47D breast, 58.4%; in the assay with MDA-MB-435 melanoma, -48.9% (active). Further, the growth in the assay with SW-620 colon is 20.4%; in the assay on MCF7 breast it was 8.63% (active); in the assay with HCT-116 colon, 6.47% (active); with HCC-2998 colon it was -6.49% (active); in the assay on KM12 colon it was 22.9%.
With `C[C@@H](Nc1ncnc2ccc(-c3cnc(Cl)c(NS(C)(=O)=O)c3)cc12)c1ccccc1`, the growth in the assay on SR leukemia was 47.6%; in the assay with RPMI-8226 leukemia, 23.9%; with OVCAR-8 ovarian, 75.9%; in the assay on OVCAR-5 ovarian, 38.4%; in the assay on OVCAR-4 ovarian it was 58.3%; in the assay with SK-OV-3 ovarian, 55.6%. Further, the growth was 3.14% (active) with IGROV1 ovarian; 44.6% in the assay with OVCAR-3 ovarian; 27.1% in the assay with HS 578T breast; 85% with NCI/ADR-RES ovarian; 9.4% (active) in the assay on T-47D breast; 60.9% with MDA-MB-435 melanoma. Besides, the growth was 67.7% with SW-620 colon; 21.3% with MCF7 breast; 61% in the assay on HCT-116 colon; 70.6% with HCC-2998 colon; 89.3% in the assay with KM12 colon.
For `CS(=O)(=O)Nc1cc(-c2ccc3ncc(C#N)c(NCc4ccccc4)c3c2)cnc1Cl`, the growth was -18.9% (active) in the assay on SR leukemia; -35.3% (active) with RPMI-8226 leukemia; 7.32% (active) in the assay with OVCAR-8 ovarian; 3.75% (active) in the assay on OVCAR-5 ovarian; -6.69% (active) with OVCAR-4 ovarian; -15% (active) in the assay on SK-OV-3 ovarian. Moreover, the growth in the assay on IGROV1 ovarian was -17.4% (active); with OVCAR-3 ovarian, -5.17% (active); with HS 578T breast it was -21.2% (active); with NCI/ADR-RES ovarian, 24.5%; with T-47D breast, 0.176% (active); in the assay with MDA-MB-435 melanoma, -6.33% (active). For the same molecule, the growth in the assay on SW-620 colon was 4.13% (active); with MCF7 breast it was 6.39% (active); in the assay on HCT-116 colon it was 4.12% (active); with HCC-2998 colon it was 4.93% (active); in the assay on KM12 colon it was 8.53% (active).
As to `Cc1cc(S(=O)(=O)N(C)C)cc(NCC(=O)NC(=O)NCC(C)C)c1C`, the growth in the assay with SR leukemia was 91%; in the assay on RPMI-8226 leukemia, 97.4%; with OVCAR-8 ovarian, 104%; in the assay on OVCAR-5 ovarian, 87.8%; in the assay on OVCAR-4 ovarian, 76.4%; in the assay with SK-OV-3 ovarian, 112%. Further, the growth in the assay on IGROV1 ovarian was 77.2%; with OVCAR-3 ovarian it was 112%; in the assay on HS 578T breast, 103%; with NCI/ADR-RES ovarian, 114%; in the assay on T-47D breast, 110%; in the assay with MDA-MB-435 melanoma, 98.8%. Further, the growth in the assay on SW-620 colon is 98.4%; in the assay on MCF7 breast it was 94.8%; in the assay with HCT-116 colon, 100%; with HCC-2998 colon, 120%; with KM12 colon, 102%.
For the molecule `Nc1nc(Nc2ccccc2SSc2ccccc2Nc2nc(N)nc(-c3cccc(Br)c3)n2)nc(-c2cccc(Br)c2)n1`, the growth with SR leukemia was -44% (active); with RPMI-8226 leukemia, 59.6%; in the assay with OVCAR-8 ovarian, 68.4%; in the assay on OVCAR-5 ovarian, 95.5%; with OVCAR-4 ovarian it was 73%; in the assay with SK-OV-3 ovarian, 131%. The growth in the assay with IGROV1 ovarian was 54.9%; in the assay on OVCAR-3 ovarian, 100%; in the assay with HS 578T breast it was 74.3%; in the assay with NCI/ADR-RES ovarian, 21.3%; with T-47D breast it was 62.6%; in the assay with MDA-MB-435 melanoma, 93.9%. Besides, the growth is 98.5% in the assay on SW-620 colon; 69.2% in the assay with MCF7 breast; 47.8% with HCT-116 colon; 120% with HCC-2998 colon; 23.6% in the assay on KM12 colon.
In the case of `COc1c(N2CC3CCCNC3C2)c(F)cc2c(=O)c(C(=O)N/N=C/c3ccc(N(C)C)cc3)cn(C3CC3)c12` (centres undefined), the growth with SR leukemia is -33.5% (active); in the assay on RPMI-8226 leukemia, 62.9%; in the assay on OVCAR-8 ovarian, 87.3%; in the assay on OVCAR-5 ovarian it was 95.7%; with OVCAR-4 ovarian, 90%; in the assay on SK-OV-3 ovarian it was 114%. Moreover, the growth with IGROV1 ovarian was 58.9%; in the assay on OVCAR-3 ovarian it was 51.2%; in the assay on HS 578T breast, 95.8%; in the assay on NCI/ADR-RES ovarian it was 81.6%; in the assay on T-47D breast, 95.5%; in the assay with BT-549 breast, 121%. In addition, the growth in the assay with MDA-MB-435 melanoma is 94%; in the assay on HCT-116 colon, 31.3%; with HCC-2998 colon, 89.4%; with KM12 colon, 74.5%.
Regarding `COC[C@]12CCC(C)(C)C[C@H]1C1=CC[C@@H]3[C@@]4(C)CCCNC(C)(C)[C@@H]4CC[C@@]3(C)[C@]1(C)CC2`, the growth in the assay on SR leukemia is -55% (active); with RPMI-8226 leukemia, -34.8% (active); in the assay with OVCAR-8 ovarian, 52.2%; in the assay with OVCAR-5 ovarian, 5.67% (active); in the assay on OVCAR-4 ovarian it was -18.9% (active); with SK-OV-3 ovarian, 75.9%. In addition, the growth with IGROV1 ovarian was -54.4% (active); with OVCAR-3 ovarian, -46.9% (active); with HS 578T breast, -44.6% (active); with NCI/ADR-RES ovarian, -88% (active); in the assay on T-47D breast it was 28.8%; in the assay on MDA-MB-435 melanoma it was -76.3% (active). In addition, the growth in the assay on MCF7 breast was -71% (active); in the assay on HCT-116 colon, -89.6% (active); with HCC-2998 colon it was -91.2% (active); with KM12 colon it was -25.6% (active).
